Test results: the supplement of paper PMC3545927
Some of the results follow. How many sequences the whole screen found active is unknown.

Molecular target: furin, P09958
Assay: furin cleavage Z-score vs untreated control; higher = more cleavage, active = 3.5 or more, inactive = 1 or less, 8 variable residues between constant flanks
Procedure: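 Multiplexed peptide-cDNA fusion cleavage assay. 8-mer variable peptides flanked by constant Cys-Ala (N-term) and Ala-Gly-Asn-Ala-Ser-Ala-Ser-Ala (C-term) and conjugated to a cDNA oligonucleotide were bead-immobilised via the N-terminus. They were treated with purified furin at a 1:10 enzyme:substrate ratio in 50 mM HEPES pH 7.5, 1 mM CaCl2, 100 mM NaCl for 7.5, 15 or 30 min. Released cDNA was counted by next-generation sequencing, and log counts versus no-furin controls were lowess-adjusted and converted to robust Z-scores.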

Chain of furin, P09958 (P09958 whole entry): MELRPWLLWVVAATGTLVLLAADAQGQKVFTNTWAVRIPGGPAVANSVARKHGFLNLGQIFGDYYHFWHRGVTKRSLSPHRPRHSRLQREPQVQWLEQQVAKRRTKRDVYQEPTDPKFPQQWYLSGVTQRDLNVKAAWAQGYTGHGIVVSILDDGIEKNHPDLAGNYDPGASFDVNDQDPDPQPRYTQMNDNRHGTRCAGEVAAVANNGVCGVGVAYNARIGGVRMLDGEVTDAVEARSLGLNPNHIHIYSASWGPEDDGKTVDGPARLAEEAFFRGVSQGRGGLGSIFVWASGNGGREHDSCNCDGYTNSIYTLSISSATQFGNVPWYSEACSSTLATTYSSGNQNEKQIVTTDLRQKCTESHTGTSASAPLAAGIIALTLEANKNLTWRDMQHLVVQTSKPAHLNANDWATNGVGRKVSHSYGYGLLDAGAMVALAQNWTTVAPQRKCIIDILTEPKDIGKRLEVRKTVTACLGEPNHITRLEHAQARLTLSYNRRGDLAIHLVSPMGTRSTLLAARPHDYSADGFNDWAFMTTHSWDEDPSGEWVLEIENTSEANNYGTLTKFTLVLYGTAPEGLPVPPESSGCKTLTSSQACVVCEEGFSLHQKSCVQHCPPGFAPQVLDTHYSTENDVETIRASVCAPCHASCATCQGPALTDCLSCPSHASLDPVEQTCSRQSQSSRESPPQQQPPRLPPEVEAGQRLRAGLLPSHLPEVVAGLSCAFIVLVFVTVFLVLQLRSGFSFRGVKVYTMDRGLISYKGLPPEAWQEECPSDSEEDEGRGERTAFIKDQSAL

Sequence: CAKALGLLQTAGNASASA [HC1026]
- furin cleavage Z-score (7.5 min): -0.0968 (inactive)
- furin cleavage Z-score (15 min): 0.32 (inactive)
- furin cleavage Z-score (30 min): -1.95 (inactive)

Sequence: CAEQGMMLAEAGNASASA [HC1020]
- furin cleavage Z-score (7.5 min): 0.411 (inactive)
- furin cleavage Z-score (15 min): 0.355 (inactive)
- furin cleavage Z-score (30 min): -0.0666 (inactive)

Sequence: CAGLLRFCALAGNASASA [HC619]
- furin cleavage Z-score (7.5 min): -0.221 (inactive)
- furin cleavage Z-score (15 min): -0.963 (inactive)
- furin cleavage Z-score (30 min): 0.576 (inactive)

Sequence: CARTKRFVSEAGNASASA [FS-3106]
- furin cleavage Z-score (7.5 min): 7.52 (active)
- furin cleavage Z-score (15 min): 9.36 (active)
- furin cleavage Z-score (30 min): 7.54 (active)

Sequence: CAVVCCSLSYAGNASASA [HC2045]
- furin cleavage Z-score (7.5 min): 0.285 (inactive)
- furin cleavage Z-score (15 min): 2.15
- furin cleavage Z-score (30 min): 0.578 (inactive)

Sequence: CARGARLVSEAGNASASA [FS-1708]
- furin cleavage Z-score (7.5 min): 0.305 (inactive)
- furin cleavage Z-score (15 min): -0.752 (inactive)
- furin cleavage Z-score (30 min): 0.671 (inactive)

Sequence: CARTKRNAKIAGNASASA [FS-2384]
- furin cleavage Z-score (7.5 min): 8.15 (active)
- furin cleavage Z-score (15 min): 8.32 (active)
- furin cleavage Z-score (30 min): 7.88 (active)

Sequence: CARTKRFLSYAGNASASA [FS-2826]
- furin cleavage Z-score (7.5 min): 4.24 (active)
- furin cleavage Z-score (15 min): 5.3 (active)
- furin cleavage Z-score (30 min): 6.61 (active)

Sequence: CARPWKSVSEAGNASASA [FS-2060]
- furin cleavage Z-score (7.5 min): -0.467 (inactive)
- furin cleavage Z-score (15 min): 0.327 (inactive)
- furin cleavage Z-score (30 min): 1.73

Sequence: CARTKRKPSIAGNASASA [FS-2612]
- furin cleavage Z-score (7.5 min): 0.358 (inactive)
- furin cleavage Z-score (15 min): -0.0194 (inactive)
- furin cleavage Z-score (30 min): 0.82 (inactive)

Sequence: CARIPREVSEAGNASASA [FS-2031]
- furin cleavage Z-score (7.5 min): 7.41 (active)
- furin cleavage Z-score (15 min): 8.89 (active)
- furin cleavage Z-score (30 min): 7.69 (active)

Sequence: CARNQRDAWIAGNASASA [FS-2731]
- furin cleavage Z-score (7.5 min): -0.28 (inactive)
- furin cleavage Z-score (15 min): -0.224 (inactive)
- furin cleavage Z-score (30 min): -0.1 (inactive)
